The record followed here is PubChem BioAssay.

The source made the active and inactive calls. Unless noted, how the calls were made is not given here.

Assay [1] is described as follows: compounds binding Alexa647 anti-His antibody – biochemical, small-molecule microarray, 635 nm fluorescence, artefact control for SMM control protein annotation, primary screen (AID 1128).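 Further: score merges feature fluorescence with signal-to-noise for each printed compound spot.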 Conditions: higher = more signal.
Assay [2] deals with Human papillomavirus type 1a E7 protein (residues 1-88). In words: HPV1a E7 small-molecule binders, primary screen, biochemical, small-molecule microarray, residues 1-88, 635 nm (AID 1129). Conditions: small-molecule microarray binding, fluorescence 635 nm; higher = more signal.
In assay [3] the target is Focal adhesion kinase 1 (Homo sapiens) (UniProt Q05397). As to the kind of experiment: PTK2 protein binding on printed compound slides – biochemical, small-molecule microarray, 635/667 nm fluorescence, BSA, DTT, primary screen (AID 1130).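 Further: composite of spot emission at 667 nm and signal to noise over triplicate slides.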 Conditions: 635 nm fluorescence, higher = more signal.
Focal adhesion kinase 1 (Homo sapiens), sequence (Q05397 whole entry, looked up): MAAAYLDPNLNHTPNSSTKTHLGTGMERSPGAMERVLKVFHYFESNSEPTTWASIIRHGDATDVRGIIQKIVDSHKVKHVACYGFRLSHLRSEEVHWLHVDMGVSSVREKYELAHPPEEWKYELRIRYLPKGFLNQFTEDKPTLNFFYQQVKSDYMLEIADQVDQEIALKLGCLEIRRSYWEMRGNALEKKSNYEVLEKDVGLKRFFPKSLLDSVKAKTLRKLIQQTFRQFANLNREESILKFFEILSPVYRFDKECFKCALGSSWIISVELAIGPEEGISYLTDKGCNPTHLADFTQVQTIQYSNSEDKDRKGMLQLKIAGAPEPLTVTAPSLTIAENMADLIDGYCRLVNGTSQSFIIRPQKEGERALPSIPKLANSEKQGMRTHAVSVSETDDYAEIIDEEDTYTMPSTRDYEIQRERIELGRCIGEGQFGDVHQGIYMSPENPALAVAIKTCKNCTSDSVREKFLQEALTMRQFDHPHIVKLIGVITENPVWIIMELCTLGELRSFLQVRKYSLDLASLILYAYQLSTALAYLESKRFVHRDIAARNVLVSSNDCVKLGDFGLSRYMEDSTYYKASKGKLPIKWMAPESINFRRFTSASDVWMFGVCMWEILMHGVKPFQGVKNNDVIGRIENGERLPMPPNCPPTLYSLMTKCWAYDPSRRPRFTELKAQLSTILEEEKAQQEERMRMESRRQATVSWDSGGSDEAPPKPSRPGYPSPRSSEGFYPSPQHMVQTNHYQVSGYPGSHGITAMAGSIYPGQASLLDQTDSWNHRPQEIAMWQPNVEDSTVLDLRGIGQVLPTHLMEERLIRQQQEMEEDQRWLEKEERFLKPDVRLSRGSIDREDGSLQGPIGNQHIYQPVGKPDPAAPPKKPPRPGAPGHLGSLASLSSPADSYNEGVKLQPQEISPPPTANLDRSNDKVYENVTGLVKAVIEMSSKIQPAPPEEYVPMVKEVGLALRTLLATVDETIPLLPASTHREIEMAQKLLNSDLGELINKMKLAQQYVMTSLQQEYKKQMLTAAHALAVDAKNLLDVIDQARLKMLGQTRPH
Assay [4] has as its system Fibrinogen (Alexa647-labelled). As to the kind of experiment: Alexa647-fibrinogen binding to printed small molecules – biochemical, small-molecule microarray, 635/667 nm fluorescence, artefact control for SMM control-protein annotation, profiling panel (AID 1131).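 Further: z-score merges 667 nm fluorescence with per-spot signal-to-noise over triplicate slides.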 The following applies: fibrinogen-A647 binding fluorescence, higher = more signal.
For assay [5], the target named is Follistatin (Homo sapiens) (UniProt P19883). As to the kind of experiment: FST protein binding to printed compounds – biochemical, small-molecule microarray, 635/667 nm fluorescence, primary screen (AID 1132). Conditions: 635 nm fluorescence, higher = more signal.
Follistatin (Homo sapiens), sequence (P19883 whole entry, looked up): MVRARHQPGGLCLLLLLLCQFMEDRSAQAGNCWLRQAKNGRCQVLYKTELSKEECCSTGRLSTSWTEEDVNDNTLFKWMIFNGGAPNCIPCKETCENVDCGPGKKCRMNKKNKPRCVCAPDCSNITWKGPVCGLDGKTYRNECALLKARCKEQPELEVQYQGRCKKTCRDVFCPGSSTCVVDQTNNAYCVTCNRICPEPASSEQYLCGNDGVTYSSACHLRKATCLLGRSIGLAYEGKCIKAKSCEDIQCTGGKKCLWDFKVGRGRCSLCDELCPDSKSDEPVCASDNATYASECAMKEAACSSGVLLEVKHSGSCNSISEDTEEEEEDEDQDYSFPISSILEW
Assay [6] has as its target Fibroblast growth factor 2 (Homo sapiens) (UniProt P09038). As to the kind of experiment: basic fibroblast growth factor binding to printed compounds – biochemical, small-molecule microarray, 635/667 nm fluorescence, primary screen (AID 1133). Conditions: FGF2, fluorescence 635/667, higher = more signal.
Assay [7] can be described thus: JC-1 mitochondrial potential readout, lung cancer cells – cell-based, A549, JC-1 fluorescence, basal, 24 h, 100 nL, profiling panel (AID 1138).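 Further: A549 lung adenocarcinoma cells under basal conditions with no added stimulus; test concentration not given here.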 The following applies: higher = more signal.
In the next assay the test system is Lefty1. As to the kind of experiment: Lefty1 protein binding to printed compounds – biochemical, small-molecule microarray, 635/667 nm fluorescence, primary screen (AID 1139). The following applies: fluorescence 635/667, higher = more signal.
Assay [8] relates to wheat germ agglutinin (Triticum aestivum), Alexa647-labelled. As to the kind of experiment: Alexa647-WGA lectin binding to printed small molecules – biochemical, small-molecule microarray, 635/667 nm fluorescence, artefact control for SMM control-protein annotation, profiling panel (AID 1140).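 Further: score merges 667 nm feature emission with signal to noise over triplicate slides.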 The following applies: WGA-A647 binding, 635 nm fluorescence, higher = more signal.
The target of assay [9] is Luciferin 4-monooxygenase (Photinus pyralis) (UniProt P08659). As to the kind of experiment: inhibition of purified Photinus pyralis luciferase – biochemical, luminescence, purified enzyme, 2006 set, primary screen (AID 1141).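 Further: cell-free assay with purified firefly luciferase at 100 ng per well in PBS; test concentration not given here.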 The following applies: purified firefly luciferase, SteadyGlo luminescence, 30 min; higher = more signal, called active from +8 up or from −8 down.
Luciferin 4-monooxygenase (Photinus pyralis), sequence (P08659 whole entry, looked up): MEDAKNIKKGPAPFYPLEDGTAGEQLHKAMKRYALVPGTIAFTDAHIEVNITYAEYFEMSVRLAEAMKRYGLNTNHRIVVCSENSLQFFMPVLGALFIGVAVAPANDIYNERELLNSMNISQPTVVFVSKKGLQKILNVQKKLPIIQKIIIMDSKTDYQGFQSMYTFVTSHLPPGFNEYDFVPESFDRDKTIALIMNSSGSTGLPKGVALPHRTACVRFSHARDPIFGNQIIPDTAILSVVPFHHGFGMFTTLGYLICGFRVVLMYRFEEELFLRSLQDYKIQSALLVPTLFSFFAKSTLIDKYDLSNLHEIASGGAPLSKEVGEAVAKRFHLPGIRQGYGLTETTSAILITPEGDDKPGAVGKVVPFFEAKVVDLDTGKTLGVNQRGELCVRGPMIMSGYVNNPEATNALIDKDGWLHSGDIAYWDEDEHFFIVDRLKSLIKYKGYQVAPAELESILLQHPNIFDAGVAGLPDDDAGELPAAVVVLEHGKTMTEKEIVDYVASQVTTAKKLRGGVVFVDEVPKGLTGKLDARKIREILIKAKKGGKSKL

Assay [10] deals with Wnt5a (protein binding on small-molecule microarray). As to the kind of experiment: small molecules binding Wnt5a protein – biophysical, small-molecule microarray, 635/667 nm fluorescence, primary screen (AID 1142).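 Further: fluorescence read at 667 nm with signal to noise per printed feature.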 Conditions: 635 nm fluorescence, higher = more signal.
Assay [11] can be described thus: ATP-based viability of Huh7 replicon cells – cell-based, CellTiter-Glo luminescence, basal, 48 h, cytotoxicity control for HCV replication inhibitor project, primary screen (AID 1143).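 Further: Huh7 hepatoma cells carrying a hepatitis C replication reporter with no stimulus; test concentration not given here.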 The following applies: higher = more signal, called active from +8 up or from −8 down.
The nature of assay [12]: Pseudomonas biofilm growth suppression – PAO1 strain, BacTiter-Glo luminescence, LB-PBS, primary screen (AID 1144). Conditions: P. aeruginosa PAO1 biofilm, 12 h, higher = more signal.
The nature of assay [13]: basal CRE-LacZ reporter activity in PC12 – cell-based, unstimulated, primary screen (AID 1145). The following applies: no forskolin, luminescence, 4.5 h, higher = more signal, called active from +8 up or from −8 down.
Assay [14] can be described thus: forskolin-driven CRE-LacZ activity in PC12 – cell-based, CRE-LacZ reporter, forskolin-stimulated, primary screen (AID 1146).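 Further: PC12 cells with 6xCRE LacZ reporter stimulated by forskolin 10 µM; beta-galactosidase reporter signal reflecting CREB driven transcription.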 The following applies: luminescence, 4.5 h, higher = more signal, called active from +8 up or from −8 down.
Assay [15] deals with Streptavidin (Streptomyces avidinii) (UniProt P22629). As to the kind of experiment: compounds binding control protein streptavidin – biophysical, small-molecule microarray, 635/667 nm fluorescence, artefact control for SMM compound annotation, primary screen (AID 1147).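 Further: signal reflects streptavidin binding to arrayed compounds as a control protein.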 Conditions: higher = more signal.
Streptavidin (Streptomyces avidinii), sequence (P22629 whole entry, looked up): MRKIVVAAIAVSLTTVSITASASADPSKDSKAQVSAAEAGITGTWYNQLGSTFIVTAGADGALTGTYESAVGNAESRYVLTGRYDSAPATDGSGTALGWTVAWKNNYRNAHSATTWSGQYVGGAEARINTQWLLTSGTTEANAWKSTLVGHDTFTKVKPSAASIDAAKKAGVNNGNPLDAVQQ
The nature of assay [16]: probe aInhba binding on compound microarray – biochemical, small-molecule microarray, 635/667 nm fluorescence, primary screen (AID 1148).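 Further: score merges 667nm spot fluorescence with signal-to-noise for antibody binding to printed compounds.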 The following applies: higher = more signal.
The target of assay [17] is Torsin-1A (Homo sapiens) (UniProt O14656). As to the kind of experiment: TOR1A wild-type binding on microarray – cell lysate, small-molecule microarray, lysate, 635/667 nm, primary screen (AID 1149). The following applies: COS7 hTOR1A-WT lysate, 635 nm fluorescence, higher = more signal.
Torsin-1A (Homo sapiens), sequence (O14656 whole entry, looked up): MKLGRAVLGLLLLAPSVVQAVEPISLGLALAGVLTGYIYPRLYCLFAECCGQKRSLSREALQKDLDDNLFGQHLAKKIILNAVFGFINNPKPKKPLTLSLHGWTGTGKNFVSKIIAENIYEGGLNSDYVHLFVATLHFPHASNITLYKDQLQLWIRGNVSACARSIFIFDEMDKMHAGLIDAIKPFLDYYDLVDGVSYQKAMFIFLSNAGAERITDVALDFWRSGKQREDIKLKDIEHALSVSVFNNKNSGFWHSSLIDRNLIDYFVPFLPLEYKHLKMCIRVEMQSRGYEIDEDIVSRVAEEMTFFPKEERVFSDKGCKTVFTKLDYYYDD
Assay [18] shares this target. In words: torsin A mutant lysate binding on microarrays – cell lysate, small-molecule microarray, COS7 lysate, 635/667 nm fluorescence, primary screen (AID 1150).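 Further: score pools 667 nm emission and signal to noise measuring lysate protein binding.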 The following applies: COS7 hTOR1A mutant lysate, 635 nm fluorescence, higher = more signal.
Assay [19] deals with Sonic hedgehog protein (Shh). As to the kind of experiment: Sonic hedgehog microarray binding compounds – biochemical, small-molecule microarray, 635/667 nm fluorescence, primary screen (AID 1151).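 Further: Shh protein binding to compounds spotted on small-molecule microarray slides; score combines spot fluorescence intensity with signal-to-noise across triplicate slides.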 Conditions: 635 nm fluorescence, higher = more signal.

Fibroblast growth factor 2 (Homo sapiens), sequence (P09038 whole entry, looked up): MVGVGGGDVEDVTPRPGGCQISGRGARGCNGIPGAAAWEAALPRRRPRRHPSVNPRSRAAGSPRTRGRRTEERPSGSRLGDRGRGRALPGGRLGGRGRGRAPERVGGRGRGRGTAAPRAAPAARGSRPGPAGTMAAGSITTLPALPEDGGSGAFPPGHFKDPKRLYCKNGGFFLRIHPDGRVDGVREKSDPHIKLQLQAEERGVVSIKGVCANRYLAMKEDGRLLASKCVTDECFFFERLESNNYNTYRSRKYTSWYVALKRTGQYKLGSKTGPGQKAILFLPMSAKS

`COC(=O)c1ccc(C(O)C2C=CC3C(=O)N(c4ccccc4)C(=O)C3N2Nc2ccc(C#N)cc2)o1` (stereo not given): the composite z-score in assay [1] came to 0.355; in [2] it was 0.889; in [3] it was 0.303; in assay [4], 1; in assay [5] it was 0.62; in [6], 0.275. For the same molecule, the composite z-score in the assay on Lefty1 was -0.0841; in assay [8], 0.475; in [10], 0.304; in assay [15], 0.337; in [16], -0.0901; with Torsin-1A (Homo sapiens) [17], 0.928. In addition, the results for the composite z-score (in the assay with Torsin-1A (Homo sapiens) [18]; in assay [19]) were 0.0721 and -0.0224, respectively. In addition, the z-score in [7] is 0.385; in [9], -1.32 (inactive); in assay [11] it was 1.07 (inactive); in assay [12], -1.05 (inactive); in assay [13] it was 1.4 (inactive); in assay [14], -0.22 (inactive).
With `COc1ccc([Si](C)(C)[C@@H]2[C@@H](CCn3cc([C@H](O)c4ccccc4)nn3)O[C@]3(C(=O)N(Cc4cccc(N5CCOC5=O)c4)c4ccccc43)[C@H]2C)cc1`, the composite z-score in assay [1] was -1.11; in assay [2] it was -0.576; in assay [3], -0.753; in [4] it was -1.23; in [5], -1.68; in assay [6], -0.977. The composite z-score is -1.31 in the assay with Lefty1; -0.452 in assay [8]; -0.105 in [10]; -0.469 in [15]; -0.292 in assay [16]; -0.568 with Torsin-1A (Homo sapiens) [17]. Further, the composite z-score with Torsin-1A (Homo sapiens) [18] was -0.668; in assay [19] it was -0.98. For the same molecule, the z-score was 2.14 in assay [7]; -1.5 (inactive) in assay [9]; -1.08 (inactive) in assay [11]; -1.69 (inactive) in assay [12]; 0.134 (inactive) in assay [13]; -1.36 (inactive) in [14].
As for `CC(C)NC(=O)[C@@H]1c2ccccc2C(=O)N(Cc2ccccc2Cl)[C@H]1c1ccc(CO)cc1`, the composite z-score is 3.06 in assay [1]; 0.247 in assay [2]; -0.313 in assay [3]; -0.629 in assay [4]; -0.555 in assay [5]; -0.222 in assay [6]. Moreover, the composite z-score in the assay with Lefty1 is -0.221; in [8], 0.842; in assay [10], -0.243; in [15], -0.418; in assay [16], -0.179; with Torsin-1A (Homo sapiens) [17], 0.267. The figures for the composite z-score (with Torsin-1A (Homo sapiens) [18]; in assay [19]) were 0.343 and 0.0599, respectively. The z-score was 2.55 in [7]; -1.08 (inactive) in assay [9]; -0.485 (inactive) in assay [11]; 0.471 (inactive) in assay [12]; 0.145 (inactive) in assay [13]; -0.47 (inactive) in assay [14].
Turning to `CCCCC=C[C@@H](NC(=O)c1ccco1)c1ccccc1`, the composite z-score in assay [1] is 0.34; in assay [2], -1.19; in assay [3], -0.0668; in assay [4], 1.01; in [5] it was 0.487; in [6], 0.133. Moreover, the composite z-score with Lefty1 was -0.337; in assay [8] it was 0.653; in assay [10], 0.143; in assay [15] it was 0.889; in assay [16] it was 0.194; in the assay with Torsin-1A (Homo sapiens) [17] it was 0.129. Also, the composite z-score worked out at 0.225 with Torsin-1A (Homo sapiens) [18] and 0.0154 in assay [19]. In addition, the z-score in [7] was -0.881; in assay [9], 2.18 (inactive); in assay [11], -1.08 (inactive); in assay [12], -0.668 (inactive); in [13] it was 0.19 (inactive); in assay [14], -0.0695 (inactive).
As for `C=CC[C@@]1(C(=O)NCC(O)CO)N=C(c2ccc(OCCCO)cc2)O[C@@H]1c1ccccc1N=[N+]=[N-]` (stereo not given in full), the composite z-score in assay [1] is 2.92; in assay [2], 1.12; in assay [3] it was -0.121; in assay [4], 0.415; in [5] it was 0.849; in assay [6] it was -0.0851. Besides, the composite z-score with Lefty1 turned out to be 0.003; in assay [8], 1.12; in [10], 0.147; in assay [15] it was 1.02; in assay [16], 0.246; with Torsin-1A (Homo sapiens) [17] it was 1.4. The composite z-score was 1.48 with Torsin-1A (Homo sapiens) [18] and -0.0776 in assay [19]. Besides, the z-score in [7] is -0.921; in assay [9] it was -11.2 (active); in assay [11], -4.04 (inactive); in assay [12], -0.281 (inactive); in assay [13], 0.573 (inactive); in [14], -0.815 (inactive).
